Compound activity: PubChem BioAssay, several laboratories
NCOA1 inh: inhibitors of human steroid receptor coactivator 1 (SRC1) | Q15788 | HEK293 GAL4-SRC1 luciferase reporter, luminescence | inhibition, % at 3.6 µM | 0.12% of 360,000 active;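 active = inhibition above the campaign mean plus 3 SD, with each screening campaign given its own cutoff, cut at about 60% in these data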;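 note: 0% = DMSO treated cells and 100% = gossypol at 36 µM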
NR2F2 inh: blocks human COUP-TFII nuclear receptor | inhibition, % at 8.6 µM | 0.7% of 370,000 active | P24468 | HEK293T NGFI-A luciferase reporter, luminescence;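 active = inhibition above a per-plate cutoff, mean inhibition of test wells between control levels plus 3 SD, cut at about 38% in these data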;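 note: cells cotransfected with COUP-TFII expression vector driving the NGFI-A reporter; 0% = median of COUP-TF2 test wells and 100% = reporter-only cells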
SRC2 inh: human SRC2 (NCOA2) inhibition; 0.17% of 370,000 active; inhibition, % at 9 µM; HEK293 GAL4-SRC2 luciferase reporter, luminescence;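 active = inhibition above the mean inhibition of all tested compounds plus 3 SD, set per campaign, cut at about 52% in these data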;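 note: 0% = DMSO treated cells and 100% = cells given Gossypol at 36 µM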
LRH-1 inv ag: suppresses constitutive activity of human LRH-1. inhibition, % at 3.6 µM. HEK293T StAR-luciferase reporter, LRH-1 transfected, 24 h. 0.13% of 360,000 active;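 active = inhibition above the mean inhibition of all tested compounds plus 3 SD, cut at about 73% in these data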;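 note: 0% = DMSO wells and 100% = reporter-only cells lacking LRH-1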
NCOA3 inh: inhibits human SRC3 coactivator | HEK293 GAL4-SRC3 luciferase reporter, luminescence | inhibition, % at 3.6 µM | 0.17% of 360,000 active | AID 588352;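 active = inhibition above a per-campaign cutoff, the mean of all compounds plus 3 SD, cut at about 60% in these data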;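 note: 0% = DMSO-treated cells and 100% = gossypol-treated cells at 36 µM; higher means less SRC3-driven luciferase light from the GAL4 reporter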
Target sequence (Q9Y6Q9 whole entry, looked up, the tested form may be a part): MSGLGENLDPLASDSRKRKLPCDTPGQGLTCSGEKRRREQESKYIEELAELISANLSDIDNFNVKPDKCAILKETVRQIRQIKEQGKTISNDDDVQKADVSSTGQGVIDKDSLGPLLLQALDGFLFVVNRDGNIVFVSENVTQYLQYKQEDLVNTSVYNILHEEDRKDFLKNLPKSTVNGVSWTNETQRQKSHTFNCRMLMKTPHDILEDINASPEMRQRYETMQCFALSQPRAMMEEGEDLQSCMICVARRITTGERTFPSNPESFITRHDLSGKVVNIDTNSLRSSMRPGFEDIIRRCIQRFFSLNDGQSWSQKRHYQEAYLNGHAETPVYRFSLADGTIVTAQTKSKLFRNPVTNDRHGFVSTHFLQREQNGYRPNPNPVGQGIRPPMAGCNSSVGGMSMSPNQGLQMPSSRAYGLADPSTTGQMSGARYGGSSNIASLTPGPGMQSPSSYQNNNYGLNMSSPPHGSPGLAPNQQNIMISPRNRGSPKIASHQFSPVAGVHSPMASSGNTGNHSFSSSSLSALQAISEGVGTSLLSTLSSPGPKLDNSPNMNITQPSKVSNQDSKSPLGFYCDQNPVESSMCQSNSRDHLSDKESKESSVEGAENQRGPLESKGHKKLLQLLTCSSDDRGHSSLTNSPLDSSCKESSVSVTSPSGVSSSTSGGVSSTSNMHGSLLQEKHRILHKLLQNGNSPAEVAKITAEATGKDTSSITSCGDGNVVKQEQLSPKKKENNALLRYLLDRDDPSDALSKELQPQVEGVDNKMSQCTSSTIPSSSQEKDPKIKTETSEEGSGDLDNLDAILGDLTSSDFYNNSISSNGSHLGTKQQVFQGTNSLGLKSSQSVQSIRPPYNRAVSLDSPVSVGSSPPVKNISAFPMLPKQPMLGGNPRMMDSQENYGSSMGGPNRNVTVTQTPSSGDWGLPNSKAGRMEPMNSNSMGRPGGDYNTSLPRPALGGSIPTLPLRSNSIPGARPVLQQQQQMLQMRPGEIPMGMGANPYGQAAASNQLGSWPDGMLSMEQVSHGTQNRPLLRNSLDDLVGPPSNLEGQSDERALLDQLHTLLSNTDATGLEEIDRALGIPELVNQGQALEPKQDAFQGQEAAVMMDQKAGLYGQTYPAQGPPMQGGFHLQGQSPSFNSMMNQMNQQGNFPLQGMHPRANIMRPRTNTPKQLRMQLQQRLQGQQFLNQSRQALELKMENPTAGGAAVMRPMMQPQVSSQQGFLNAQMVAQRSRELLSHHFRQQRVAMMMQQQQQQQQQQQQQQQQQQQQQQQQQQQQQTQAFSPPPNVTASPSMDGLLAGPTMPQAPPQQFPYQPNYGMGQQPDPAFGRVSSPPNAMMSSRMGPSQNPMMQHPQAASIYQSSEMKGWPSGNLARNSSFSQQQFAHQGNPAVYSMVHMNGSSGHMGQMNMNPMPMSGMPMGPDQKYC
Gli-Sufu antag: antagonists of Gli-Sufu signaling. inhibition, % at 5 µM. Sufu-KO-LIGHT fibroblasts, Gli luciferase reporter luminescence. 0.74% of 340,000 active;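 active = inhibition above about 55%, limit read from the data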;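 note: 0% = DMSO-treated cells and 100% = wells with medium but no cells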
Numbers without * were called inactive; . = not tested or not shown; ! = repeats disagree. Sampled rows, rich in hits. Any-hit rate of the full collection: about 1.3%.

SMILES	NCOA1 inh	NR2F2 inh	SRC2 inh	LRH-1 inv ag	NCOA3 inh	Gli-Sufu antag
COc1cccc(C(O)c2ncc(-c3ccc(C(F)(F)F)cc3)[nH]2)c1 (stereo not drawn)	-28	1	14	-38	-3	.
CC(C)(C)c1ccc(NC(=O)N2CCN(c3ccc([N+](=O)[O-])cn3)CC2)cc1	4	25	25	-10	19	3
O=C(NC(CSCc1ccccc1)C(=O)N/N=C/c1ccc(O)cc1O)c1ccc([N+](=O)[O-])cc1 (stereo not drawn)	18	-10	41	6	46	76*
N#C/C(=C\c1ccc(Sc2nc3ccccc3[nH]2)o1)c1ccccc1	-8	12	11	8	-12	4
O=C1OCC2=C1C(c1ccc(F)cc1)c1cc3c(cc1N2)OCCO3 (stereo not drawn)	3	-83	15	22	23	57*
Cc1ccnc(NC(=O)CCCOc2cc(=O)n(C)c3ccccc23)c1	-4	-21	-13	74*	40	-119
CCOC(=O)C1=CCN(S(=O)(=O)c2ccccc2C)C1c1ccc(Cl)c(Cl)c1 (stereo not drawn)	14	2	35	-8	0	.
Brc1ccc2c(c1)CN1CCCC1=N2	61*	11	-1	45	39	-8
Clc1ccc(SCNc2ccccc2Cl)cc1	-49	39*	5	15	-4	4
CCC(C)N(CC(=O)Nc1cccc(C)c1C)C(=O)CCl (stereo not drawn)	62*	.	.	42	62*	18
COc1ccc(C(=O)NCC(=O)N2CCCCC2)cc1OC	1	-5	-19	7	19	-5
O=C(N/N=C/c1c(O)ccc2ccccc12)c1ccc(Br)o1	-3	-21	8	0	39	66*
O=C(N/N=C/c1cc(Br)ccc1O)c1ccncc1	38	-15	8	11	70*	18
COc1cc(NC(=O)Cn2c(C)cc3ccccc3c2=O)cc(OC)c1OC	11	-18	-23	15	-45	2
COC(=O)[C@]12CCCCC=C1N(Cc1ccc(OC)cc1)C(=O)[C@@H]2CC(=O)NCCC(C)C	.	-18	-5	.	.	.
Cc1oc2c(c1C(=O)c1ccccc1)C(=O)C(=O)c1ccccc1-2	-16	-31	63*	16	-39	6
CCOc1ccc(NS(=O)(=O)c2cccc(C(=O)NCC3(N(C)C)CCCCC3)c2)cc1	7	1	-3	10	11	18
CC(C)C[C@@H]1NC(=O)[C@@H]2CSCCS(=O)(=O)N2C1=O	.	2	-32	.	.	.
CCn1c2c(c(=N)c3c1CCC3)CCCC2	-2	15	-11	-2	-15	4
Cc1nc(S(=O)(=O)N(C)c2ccccc2)c(C#N)c(C)c1Cl	18	15	54*	14	31	-13
CCCCCCC12C(=Cc3cc4c(cc31)OCCO4)c1cc(OC)c(OC)cc1C(CC(=O)O)N2C(=O)OC (stereo not drawn)	.	-10	-5	.	.	.
CC(C)C(=O)N[C@H]1[C@H](O)CCC[C@]12C(=O)N(Cc1ccccc1)c1ccccc12	.	-5	0	.	.	.
CCCN(CC(=O)Nc1ccc(F)c(F)c1F)C(=O)Cc1ccc(OC)c(S(=O)(=O)N2CCOCC2)c1	-6	14	8	-2	9	.
CC(C)(C)OC(=O)NCc1ccc(CNC(=O)c2nc[nH]c2C(=O)NCc2ccc(CNC(=O)OC(C)(C)C)cc2)cc1	12	47*	-4	27	18	36
CCCCN1/C(=C/c2ccc3ccccc3[n+]2CC)Sc2ccccc21	21	.	.	48	49	88*
SMILES	NCOA1 inh	NR2F2 inh	SRC2 inh	LRH-1 inv ag	NCOA3 inh	Gli-Sufu antag
O=C(Nc1ccc(Oc2cccc(C(F)(F)F)c2)nc1)c1ccco1	-13	2	20	8	21	-2
C#CCOc1ccccc1C(=O)NNc1ccc([N+](=O)[O-])cc1[N+](=O)[O-]	.	-3	-21	.	.	.
Cc1csc(N(C(=O)c2cccc(S(=O)(=O)N3CCCC3)c2)c2ccccc2)n1	-14	5	-12	-3	20	-3
COc1cc(OC)cc(C(=O)Oc2c(CN3CCOCC3)cc(Cl)c3cccnc23)c1	3	17	-2	0	8	-7
CC1=CC(C)(C)Nc2ccc(OC(=O)C(C)N3C(=O)c4ccccc4C3=O)cc21 (stereo not drawn)	-8	18	63*	12	6	9
COc1ccc(-c2c(Cc3ccccc3)nc(NC(=O)c3ccccc3)n2Cc2ccccc2)cc1	.	-4	6	.	.	.
O=C(NCCc1ccccc1)C(c1cccs1)N(C(=O)CCl)c1ccc(Cl)cc1 (stereo not drawn)	12	0	43	-6	45	95*
CC(C)c1ccc(/C=C/C(=O)Nc2ccc(CN3CCOCC3)cc2)cc1	5	14	8	-2	16	8
O=c1cnnc(N/N=C/c2ccccn2)[nH]1	66*	-3	36	92*	83*	74*
Cc1nnc(SC(=O)N2c3ccccc3Sc3ccccc32)s1	17	-6	60*	31	65*	12
COCCN(C(=O)CCl)C(C(=O)NC1CCCCC1)c1ccccc1C (stereo not drawn)	22	-12	54*	28	59	32
Cc1ccc(S(=O)(=O)NCC(=O)N2CCN(c3ccccn3)CC2)s1	.	15	-2	.	.	.
C=C1C(=O)C=C2CN(C(=O)c3ccccc3)[C@@](Cc3ccc(F)cc3)(C(=O)OC)[C@@H]12	20	.	.	56	48	62*
Nc1ccc(-c2cnc(N)c(C(=O)c3cccnc3)n2)cn1	69*	.	.	52	70*	-14
CCNc1ccc(S(=O)(=O)NCCN(C)C)cc1[N+](=O)[O-]	-11	-9	24	24	15	6
Cc1ccc(S(=O)(=O)Nc2cccc3ncccc23)cc1	-3	-16	-9	-4	12	2
Cc1ccc(/C=C2/SC(=S)N(CCCC(=O)Nc3cc([N+](=O)[O-])ccc3O)C2=O)cc1	-28	24	55*	3	14	23
O=C(C(=O)N1CCC(CNS(=O)(=O)c2ccccc2OC(F)(F)F)CC1)c1cc2ccccc2o1	.	19	17	.	.	.
CC(=O)c1c(C)[nH]c(C(=O)OCc2ccccc2)c1C	-52	-25	-36	-61	-36	-52
C=CCN(CC=C)c1ncnc2[nH]ncc12	55	20	53*	29	53	-10
CC1(C)OC(C)(C)C(=N/O)/C1=N\N	.	-2	15	.	.	.
COC(=O)[C@]12C[C@H](CC(=O)NCc3cccs3)C(=O)N(CCc3ccc(OC)c(OC)c3)C1=C[C@H](C(C)(C)C)O[C@@H]2C	.	12	10	.	.	.
NC(=S)NN=Cc1nccc2c(C(F)(F)C(F)(F)C(F)(F)F)cccc12	92*	28	47	97*	93*	.
Cc1nnc(-c2ccccc2)c(=O)n1/N=C/c1c(O)ccc2ccccc12	55	2	46	20	74*	91*
CN(C)CCNC(=O)c1cccc2nc3c(ccc4ccccc43)nc12	66*	-40	-80	33	32	34
COc1ccc(S(=O)(=O)N2CCC(C(N)=O)(N3CCCCC3)CC2)cc1	-16	14	-10	15	11	1
